The supplement of paper PMC10849652
Of roughly 7,900 targets only a part is listed; those with a hit were picked by preference. About 0.6% of all pairs of compound and target were hits.

Experiments:
Assay in all cases: log2 fold change, soluble protein after heating vs DMSO (PISA); higher = thermal stabilisation; K562 cells, 10 uM, 30 min; active = over 0.2 and 3.5 SD of the protein, either way, in both replicates (recomputed)
bafetinib = compound: Cc1ccc(NC(=O)c2ccc(CN3CC[C@H](N(C)C)C3)c(C(F)(F)F)c2)cc1Nc1nccc(-c2cncnc2)n1 [bafetinib]
Method in brief: (§1)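 K562 cells at 2×10^6 cells/mL were treated for 30 min with 10 μM compound, and aliquots were heated for 3 min over 48°C-58°C before pooling. Extraction used PBS with 0.5% NP-40 at 4°C, and soluble protein was the supernatant after 21,000xg for 90 min, measured by TMTpro 16plex LC-MS/MS with channel sums equalised. Thermal stability values, relative to control samples and from duplicates, are log2 fold changes.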

[1] = compound: Cc1cccc(CC(=O)N2CCc3c2ccc(-c2cn(C)c4ncnc(N)c24)c3F)n1
Method in brief: as §1

nilotinib = compound: Cc1cn(-c2cc(NC(=O)c3ccc(C)c(Nc4nccc(-c5cccnc5)n4)c3)cc(C(F)(F)F)c2)cn1 [nilotinib]
Method in brief: as §1

[2] = compound: Cc1nc(Nc2n[nH]c3c2CN(C(=O)N[C@H](CN(C)C)c2ccccc2)C3(C)C)c2sccc2n1
Method in brief: as §1

dasatinib = compound: Cc1nc(Nc2ncc(C(=O)Nc3c(C)cccc3Cl)s2)cc(N2CCN(CCO)CC2)n1 [dasatinib]
Method in brief: as §1

[3] = compound: Cc1ncc(-c2ccnc(Nc3ccc(S(C)(=O)=O)cc3)n2)n1C(C)C
Method in brief: as §1

[4] = compound: Cn1cc(-c2ccc3c(c2)CCN3C(=O)Cc2cccc(C(F)(F)F)c2)c2c(N)ncnc21
Method in brief: as §1

[5] = compound: Cn1cc(-c2ccc3nnc(C(F)(F)c4ccc5ncccc5c4)n3n2)cn1
Method in brief: as §1

tipifarnib = compound: Cn1cncc1[C@@](N)(c1ccc(Cl)cc1)c1ccc2c(c1)c(-c1cccc(Cl)c1)cc(=O)n2C [tipifarnib]
Method in brief: as §1

mubritinib = compound: FC(F)(F)c1ccc(/C=C/c2nc(COc3ccc(CCCCn4ccnn4)cc3)co2)cc1 [mubritinib]
Method in brief: as §1

Measured: log2 fold change

DUS2 (UniProt Q9NX74)
inactive: bafetinib -0.017 | [1] -0.025 | nilotinib -0.243 | [2] -0.032 | dasatinib -0.07 | [3] 0.014 | [4] -0.072 | [5] 0.01 | tipifarnib 0.094 | mubritinib 0.045

DNAJC7 (UniProt Q99615)
inactive: bafetinib -0.047 | [1] 0.031 | nilotinib -0.107 | [2] -0.048 | dasatinib -0.136 | [3] 0.024 | [4] 0.068 | [5] 0.058 | tipifarnib -0.012 | mubritinib 0.037

FAM114A2 (UniProt Q9NRY5)
inactive: bafetinib -0.094 | [1] 0.025 | nilotinib -0.035 | [2] -0.032 | dasatinib -0.083 | [3] 0.004 | [4] 0.001 | [5] 0.019 | tipifarnib -0.002 | mubritinib 0.055

DHX40 (UniProt Q8IX18)
inactive: bafetinib -0.033 | [1] 0.038 | nilotinib -0.052 | dasatinib -0.229 | [3] 0.118 | [4] 0.103 | [5] 0.035 | tipifarnib 0.017 | mubritinib 0.084
active: [2] -0.289

EEF1D isoform 2 (UniProt P29692)
Sequence of UniProt P29692 (P29692 whole entry, looked up): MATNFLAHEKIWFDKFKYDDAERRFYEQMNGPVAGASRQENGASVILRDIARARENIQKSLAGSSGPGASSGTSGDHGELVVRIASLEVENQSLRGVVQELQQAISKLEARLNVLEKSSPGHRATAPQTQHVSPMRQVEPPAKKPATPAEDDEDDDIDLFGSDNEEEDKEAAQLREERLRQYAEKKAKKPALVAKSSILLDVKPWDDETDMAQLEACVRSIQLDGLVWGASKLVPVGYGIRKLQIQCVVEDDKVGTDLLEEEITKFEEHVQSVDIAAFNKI
inactive: bafetinib 0.025 | [1] -0.011 | nilotinib -0.066 | [2] -0.01 | dasatinib -0.051 | [3] 0 | [4] -0.007 | [5] -0.044 | tipifarnib -0.103 | mubritinib 0.081

EIF4A1 (UniProt P60842)
inactive: bafetinib 0.032 | [1] 0.014 | nilotinib -0.135 | [2] -0.063 | dasatinib -0.114 | [3] -0.047 | [4] 0.036 | [5] -0.022 | tipifarnib -0.058 | mubritinib -0.08

FADS1, A0A0A0MR51
inactive: bafetinib -0.03 | [1] 0.062 | nilotinib 0.004 | [2] -0.005 | dasatinib 0.011 | [3] -0.019 | [5] -0.045 | tipifarnib -0.021 | mubritinib 0.028
active: [4] 0.253

EIF4G1 isoform 8 (UniProt Q04637)
Sequence of UniProt Q04637 (Q04637 whole entry, looked up): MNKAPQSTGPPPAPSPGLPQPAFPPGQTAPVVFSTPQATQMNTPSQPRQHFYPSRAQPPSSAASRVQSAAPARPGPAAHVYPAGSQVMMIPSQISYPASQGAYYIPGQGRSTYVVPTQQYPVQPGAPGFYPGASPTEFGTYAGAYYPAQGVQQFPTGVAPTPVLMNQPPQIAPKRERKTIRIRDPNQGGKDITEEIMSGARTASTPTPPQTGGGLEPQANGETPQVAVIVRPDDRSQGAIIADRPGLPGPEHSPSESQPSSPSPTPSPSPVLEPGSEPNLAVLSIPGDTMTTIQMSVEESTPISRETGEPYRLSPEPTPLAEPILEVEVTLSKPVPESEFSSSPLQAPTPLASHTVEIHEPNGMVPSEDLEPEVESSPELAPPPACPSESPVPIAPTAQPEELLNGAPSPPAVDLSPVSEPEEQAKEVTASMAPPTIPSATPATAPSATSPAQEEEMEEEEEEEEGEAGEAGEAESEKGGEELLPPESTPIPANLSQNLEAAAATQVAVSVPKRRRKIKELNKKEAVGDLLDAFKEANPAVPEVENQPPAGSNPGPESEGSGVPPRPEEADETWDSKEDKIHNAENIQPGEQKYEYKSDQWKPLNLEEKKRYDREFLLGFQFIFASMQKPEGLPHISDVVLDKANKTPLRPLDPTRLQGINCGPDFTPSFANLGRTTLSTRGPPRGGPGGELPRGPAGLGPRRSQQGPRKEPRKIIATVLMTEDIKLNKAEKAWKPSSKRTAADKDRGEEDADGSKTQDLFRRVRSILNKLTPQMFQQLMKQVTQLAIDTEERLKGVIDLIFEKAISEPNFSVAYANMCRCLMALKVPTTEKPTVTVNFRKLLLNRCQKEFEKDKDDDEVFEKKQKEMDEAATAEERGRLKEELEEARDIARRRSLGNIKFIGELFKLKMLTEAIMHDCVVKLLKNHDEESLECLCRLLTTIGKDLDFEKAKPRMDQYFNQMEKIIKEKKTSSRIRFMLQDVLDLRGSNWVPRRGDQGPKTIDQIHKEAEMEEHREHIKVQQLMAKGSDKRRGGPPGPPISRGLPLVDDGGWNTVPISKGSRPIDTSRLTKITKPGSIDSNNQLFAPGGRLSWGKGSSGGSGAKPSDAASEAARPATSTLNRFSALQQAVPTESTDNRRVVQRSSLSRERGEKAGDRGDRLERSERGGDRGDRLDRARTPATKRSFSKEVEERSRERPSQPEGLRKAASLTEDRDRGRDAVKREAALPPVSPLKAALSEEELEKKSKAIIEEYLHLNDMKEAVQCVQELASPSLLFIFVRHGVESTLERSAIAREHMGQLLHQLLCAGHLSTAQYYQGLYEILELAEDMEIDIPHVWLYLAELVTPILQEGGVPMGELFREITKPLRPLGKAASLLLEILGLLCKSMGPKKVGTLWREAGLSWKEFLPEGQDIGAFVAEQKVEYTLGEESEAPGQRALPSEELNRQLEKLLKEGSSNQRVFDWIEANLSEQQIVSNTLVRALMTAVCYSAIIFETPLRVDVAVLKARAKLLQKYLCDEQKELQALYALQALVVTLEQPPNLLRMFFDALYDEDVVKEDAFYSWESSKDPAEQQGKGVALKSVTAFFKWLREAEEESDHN
inactive: bafetinib -0.002 | [1] 0.046 | nilotinib -0.223 | [2] -0.11 | dasatinib -0.157 | [3] -0.17 | [4] -0.155 | [5] -0.117 | tipifarnib -0.083 | mubritinib -0.071

EEA1 (UniProt Q15075)
inactive: bafetinib -0.043 | [1] -0.021 | nilotinib 0.013 | [2] 0 | dasatinib 0.061 | [3] 0.004 | [4] -0.015 | [5] 0.028 | tipifarnib 0.007 | mubritinib 0.041

FAM160B1 (UniProt Q5W0V3)
inactive: bafetinib -0.018 | [1] 0.023 | nilotinib -0.032 | [2] -0.049 | dasatinib -0.082 | [3] -0.014 | [4] -0.053 | [5] -0.039 | tipifarnib 0.115 | mubritinib 0.023

EEF1B2 (UniProt P24534)
Sequence of UniProt P24534 (P24534 whole entry, looked up): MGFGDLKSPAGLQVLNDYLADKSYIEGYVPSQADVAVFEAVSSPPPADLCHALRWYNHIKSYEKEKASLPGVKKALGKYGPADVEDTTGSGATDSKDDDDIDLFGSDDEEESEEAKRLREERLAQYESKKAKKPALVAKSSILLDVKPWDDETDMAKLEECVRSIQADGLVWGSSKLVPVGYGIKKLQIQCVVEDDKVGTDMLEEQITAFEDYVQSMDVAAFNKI
inactive: bafetinib 0.006 | [1] 0.025 | nilotinib -0.042 | [2] -0.03 | dasatinib 0.026 | [3] 0.043 | [4] -0.057 | [5] -0.054 | tipifarnib -0.109 | mubritinib 0.058

EIF3J (UniProt O75822)
active: [1] 0.266
inactive: bafetinib -0.067 | nilotinib 0.001 | [2] -0.019 | dasatinib -0.018 | [3] 0.008 | [4] 0.022 | [5] -0.014 | tipifarnib -0.013 | mubritinib 0.033

DTWD2 (UniProt Q8NBA8)
inactive: bafetinib -0.023 | [1] -0.008 | nilotinib 0.065 | [2] -0.019 | dasatinib 0.126 | [3] 0.022 | [4] 0.215 | [5] 0.096 | tipifarnib -0.071 | mubritinib -0.087

DCAF16 (UniProt Q9NXF7)
inactive: bafetinib -0.051 | [1] -0.056 | nilotinib -0.005 | [2] -0.004 | dasatinib -0.179 | [3] 0.005 | [4] -0.031 | [5] 0.091 | tipifarnib -0.155 | mubritinib -0.085

DFFB (UniProt O76075)
Sequence of UniProt O76075 (O76075 whole entry, looked up): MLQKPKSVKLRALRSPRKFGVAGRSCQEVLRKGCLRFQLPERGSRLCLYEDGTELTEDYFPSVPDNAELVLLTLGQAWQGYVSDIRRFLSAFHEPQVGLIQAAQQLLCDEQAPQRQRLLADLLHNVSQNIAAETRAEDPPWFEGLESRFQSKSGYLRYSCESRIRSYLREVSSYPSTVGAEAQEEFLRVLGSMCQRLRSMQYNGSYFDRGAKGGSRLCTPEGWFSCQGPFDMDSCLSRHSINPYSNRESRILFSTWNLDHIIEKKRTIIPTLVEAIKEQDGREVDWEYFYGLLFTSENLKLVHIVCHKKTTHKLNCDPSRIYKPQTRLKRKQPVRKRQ
inactive: bafetinib 0.042 | [1] -0.032 | nilotinib -0.047 | [2] -0.156 | dasatinib -0.057 | [3] 0.056 | [4] -0.053 | [5] 0.002 | tipifarnib -0.072 | mubritinib 0.019

DNAH11 (UniProt Q96DT5)
inactive: bafetinib 0.097 | [1] -0.396 | nilotinib 0.101 | [2] 0.015 | dasatinib -0.036 | [3] 0.072 | [4] -0.441 | [5] 0.126 | tipifarnib 0.344 | mubritinib -0.276

EEF1G isoform 2 (UniProt P26641)
inactive: bafetinib 0.033 | [1] 0.083 | nilotinib -0.034 | [2] -0.03 | dasatinib -0.032 | [3] 0.045 | [4] -0.03 | [5] -0.05 | tipifarnib -0.124 | mubritinib 0.028

ERLIN1 (UniProt O75477)
Sequence of UniProt O75477 (O75477 whole entry, looked up): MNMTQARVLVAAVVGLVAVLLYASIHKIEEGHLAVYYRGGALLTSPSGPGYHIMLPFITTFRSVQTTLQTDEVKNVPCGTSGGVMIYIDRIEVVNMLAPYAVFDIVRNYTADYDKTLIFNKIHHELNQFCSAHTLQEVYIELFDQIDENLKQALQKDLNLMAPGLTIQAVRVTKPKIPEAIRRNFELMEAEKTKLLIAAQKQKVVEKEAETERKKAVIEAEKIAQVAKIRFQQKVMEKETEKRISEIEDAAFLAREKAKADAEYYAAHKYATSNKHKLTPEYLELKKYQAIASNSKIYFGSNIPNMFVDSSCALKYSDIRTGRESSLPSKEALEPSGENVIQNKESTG
inactive: bafetinib 0.041 | [1] 0.094 | nilotinib -0.153 | [2] 0.032 | dasatinib -0.031 | [3] 0.004 | [4] -0.11 | [5] 0.002 | tipifarnib 0.026 | mubritinib -0.053

CTNNB1 (UniProt P35222)
inactive: bafetinib 0.026 | [1] 0.057 | nilotinib -0.056 | [2] 0.205 | dasatinib -0.149 | [4] -0.004 | [5] -0.021 | tipifarnib -0.115 | mubritinib 0.076
active: [3] 0.858

CUX1 isoform 2 (UniProt Q13948)
inactive: bafetinib 0.051 | [1] 0.042 | nilotinib -0.001 | [2] -0.029 | dasatinib -0.084 | [3] 0.078 | [4] 0.072 | [5] 0.063 | tipifarnib 0.062 | mubritinib 0.007

DHX36 (UniProt Q9H2U1)
inactive: bafetinib 0.065 | [1] 0.015 | nilotinib -0.066 | [2] 0.052 | dasatinib -0.01 | [3] 0.045 | [4] -0.076 | [5] -0.059 | tipifarnib 0.002 | mubritinib -0.128

EDEM2 (UniProt Q9BV94)
Sequence of UniProt Q9BV94 (Q9BV94 whole entry, looked up): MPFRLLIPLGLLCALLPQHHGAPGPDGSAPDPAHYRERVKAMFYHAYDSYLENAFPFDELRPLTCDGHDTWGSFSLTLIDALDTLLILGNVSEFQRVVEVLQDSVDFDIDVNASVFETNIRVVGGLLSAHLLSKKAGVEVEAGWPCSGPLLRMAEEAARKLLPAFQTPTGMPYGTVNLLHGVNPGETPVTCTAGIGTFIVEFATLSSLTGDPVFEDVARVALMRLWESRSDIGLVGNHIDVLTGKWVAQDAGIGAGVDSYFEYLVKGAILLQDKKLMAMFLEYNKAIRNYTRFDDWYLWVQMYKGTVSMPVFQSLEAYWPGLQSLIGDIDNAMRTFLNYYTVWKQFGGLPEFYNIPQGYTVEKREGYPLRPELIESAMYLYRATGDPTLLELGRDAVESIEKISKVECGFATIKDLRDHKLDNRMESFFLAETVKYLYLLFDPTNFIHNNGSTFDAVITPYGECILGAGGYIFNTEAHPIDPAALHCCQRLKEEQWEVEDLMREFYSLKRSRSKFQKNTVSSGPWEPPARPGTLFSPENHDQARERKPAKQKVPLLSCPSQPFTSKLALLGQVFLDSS
inactive: bafetinib 0.094 | [1] 0 | nilotinib -0.096 | [2] 0.003 | dasatinib 0.114 | [3] -0.011 | [4] -0.046 | [5] 0 | tipifarnib 0.15 | mubritinib -0.117

CTSV (UniProt O60911)
Sequence of UniProt O60911 (O60911 whole entry, looked up): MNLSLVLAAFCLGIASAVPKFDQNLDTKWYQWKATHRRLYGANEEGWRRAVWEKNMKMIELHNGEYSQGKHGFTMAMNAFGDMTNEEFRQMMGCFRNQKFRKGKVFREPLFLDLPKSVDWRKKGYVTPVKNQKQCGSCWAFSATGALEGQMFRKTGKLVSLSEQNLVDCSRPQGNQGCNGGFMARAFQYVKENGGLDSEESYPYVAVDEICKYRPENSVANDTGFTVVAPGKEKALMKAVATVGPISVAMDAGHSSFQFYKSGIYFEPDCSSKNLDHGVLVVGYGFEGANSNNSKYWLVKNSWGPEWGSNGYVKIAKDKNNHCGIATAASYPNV
inactive: [1] -0.24 | nilotinib 0.036 | [2] 0.142 | dasatinib 0.061 | [3] -0.056 | [4] 0.016 | [5] -0.002 | tipifarnib 0.026 | mubritinib -0.009
active: bafetinib -0.696

DAG1 (UniProt Q14118)
Sequence of UniProt Q14118 (Q14118 whole entry, looked up): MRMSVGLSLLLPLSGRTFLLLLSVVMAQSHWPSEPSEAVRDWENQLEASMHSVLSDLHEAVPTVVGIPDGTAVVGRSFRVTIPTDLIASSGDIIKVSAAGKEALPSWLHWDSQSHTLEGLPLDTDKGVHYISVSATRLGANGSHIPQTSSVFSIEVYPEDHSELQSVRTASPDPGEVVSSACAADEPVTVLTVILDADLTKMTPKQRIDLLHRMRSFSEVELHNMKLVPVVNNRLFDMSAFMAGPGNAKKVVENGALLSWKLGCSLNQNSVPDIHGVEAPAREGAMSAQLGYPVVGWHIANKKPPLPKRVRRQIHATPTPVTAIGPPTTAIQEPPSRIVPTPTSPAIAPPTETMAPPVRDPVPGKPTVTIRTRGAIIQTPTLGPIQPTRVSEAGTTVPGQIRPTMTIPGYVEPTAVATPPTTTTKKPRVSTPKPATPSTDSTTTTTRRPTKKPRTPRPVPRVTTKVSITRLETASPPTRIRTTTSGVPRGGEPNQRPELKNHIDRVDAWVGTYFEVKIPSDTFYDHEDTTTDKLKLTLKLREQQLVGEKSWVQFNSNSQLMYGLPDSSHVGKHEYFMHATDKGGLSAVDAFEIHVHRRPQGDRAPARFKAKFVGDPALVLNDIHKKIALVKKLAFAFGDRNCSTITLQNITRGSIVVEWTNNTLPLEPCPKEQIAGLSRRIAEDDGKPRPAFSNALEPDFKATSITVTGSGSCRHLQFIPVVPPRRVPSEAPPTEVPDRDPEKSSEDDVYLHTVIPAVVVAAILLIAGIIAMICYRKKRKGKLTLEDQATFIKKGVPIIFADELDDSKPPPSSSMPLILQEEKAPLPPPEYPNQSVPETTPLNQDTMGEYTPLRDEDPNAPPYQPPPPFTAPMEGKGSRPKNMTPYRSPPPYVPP
inactive: bafetinib 0.03 | [1] -0.076 | nilotinib 0.085 | [2] 0.003 | dasatinib 0.025 | [3] -0.008 | [4] -0.001 | [5] 0.073 | tipifarnib 0.035 | mubritinib 0.05

EMD (UniProt P50402)
Sequence of UniProt P50402 (P50402 whole entry, looked up): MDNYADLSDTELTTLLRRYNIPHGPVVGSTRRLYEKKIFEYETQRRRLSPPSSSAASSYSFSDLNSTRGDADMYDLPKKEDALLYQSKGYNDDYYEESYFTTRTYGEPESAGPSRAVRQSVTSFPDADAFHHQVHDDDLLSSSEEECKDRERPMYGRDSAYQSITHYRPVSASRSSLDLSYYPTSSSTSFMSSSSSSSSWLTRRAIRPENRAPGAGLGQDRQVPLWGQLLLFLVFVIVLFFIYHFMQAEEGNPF
inactive: bafetinib -0.167 | [1] -0.081 | nilotinib 0.074 | [2] -0.071 | dasatinib -0.017 | [3] -0.045 | [4] -0.005 | [5] -0.098 | tipifarnib 0.087 | mubritinib 0.031

DHRS1 (UniProt Q96LJ7)
active: [4] 1.1
inactive: bafetinib 0.352 | [1] 0.316 | nilotinib 0.638 | [2] -0.076 | dasatinib 0.02 | [3] -0.14 | [5] -0.106 | tipifarnib 0.717 | mubritinib 0.178

FAM118A (UniProt Q9NWS6)
inactive: bafetinib -0.076 | [1] 0 | nilotinib -0.092 | [2] -0.216 | dasatinib -0.314 | [3] -0.039 | [4] -0.019 | [5] 0.135 | tipifarnib -0.128 | mubritinib 0.043

EXOC6 (UniProt Q8TAG9)
inactive: bafetinib -0.013 | [1] 0.036 | nilotinib -0.013 | [2] -0.196 | dasatinib -0.22 | [3] -0.013 | [4] 0.042 | [5] 0.028 | tipifarnib -0.076 | mubritinib 0.07
